{
  "source": "ChEMBL document CHEMBL4888484",
  "about": "“Replenishing the malaria drug discovery pipeline: Screening and hit evaluation of the MMV Hit Generation Library 1 (HGL1) against asexual blood stage Plasmodium falciparum ,using a nano luciferase reporter read-out” (2022)",
  "note": "Screen size: about 150,000 compounds; about 540 (0.36%) showed an effect of 50% or more. This is one part of a sample in which strong results are shown more often than they occur.",
  "data": [
    {"test_system": "Plasmodium falciparum", "assay": "Primary screen in NF54 nanoGlo assay, in single point, at 2uM, 72h; a lower Z score goes with more inhibition", "format": "functional, Erythrocyte", "details": "timepoint 72 hour", "units": {"% Inhibition": "%"}, "values": [
      {"compound": "c1ccc(-c2noc(C3CCN(c4ccc5nncn5n4)CC3)n2)nc1", "% Inhibition": -18, "Z score": 2.08},
      {"compound": "CC(CN1CCC(N2CCOCC2)C1)c1cccc(Cl)c1", "note": "(stereo not drawn)", "% Inhibition": 5, "Z score": -0.64},
      {"compound": "O=C(NC1CC1C1CCCCC1)N1CCS(=O)(=O)CC1", "note": "(stereo not drawn)", "% Inhibition": 77, "Z score": -9.17},
      {"compound": "Cc1ccc(C)c(NC(=O)c2c(Oc3ccc(F)cc3)nc(C)c(Cl)c2C)c1", "% Inhibition": -8, "Z score": 1.01},
      {"compound": "COc1ccc(C(=O)Nc2ccc3nc(N4CCC(C)CC4)cc(C)c3c2)cc1OC", "% Inhibition": 7, "Z score": -1.1},
      {"compound": "Cc1cc(C)c(NC(=O)OCc2cccc3cccnc23)c(C)c1", "% Inhibition": 88, "Z score": -13.23},
      {"compound": "COc1cccc(C(=O)N(Cc2ccc(C)cc2)c2cccc(CC(=O)N[C@@H](C)c3ccccc3)c2)c1", "% Inhibition": -8, "Z score": 1.49},
      {"compound": "COc1ccc(CN2CC[C@@H]3C(=O)NCCCCCCN(Cc4ccncc4)[C@@H]3C2)cc1Cn1ccnc1", "% Inhibition": 59, "Z score": -7.78},
      {"compound": "O=C(Cn1cnc(-c2nc(-c3ccccc3)cs2)c1)Nc1ccc(F)cc1", "% Inhibition": -8, "Z score": 0.99},
      {"compound": "COc1ccc2cc(-c3nc(CCN(C)C(=O)c4cccc(Cl)c4)no3)[nH]c2c1", "% Inhibition": -9, "Z score": 1.75},
      {"compound": "Cc1n[nH]c(=O)c2c1cnn2-c1ccc(F)cc1", "% Inhibition": 20, "Z score": -2.53},
      {"compound": "Cc1[nH]c2ncnc(NC(=O)c3cccc(-n4ccnn4)c3)c2c1C", "% Inhibition": 65, "Z score": -1.3},
      {"compound": "CN1CCC(N(C)C(=O)c2ccccc2NC2CCCCC2)CC1", "% Inhibition": 6, "Z score": -1.03},
      {"compound": "CN(Cc1ccc(-c2ccccc2)cc1)c1cc([C@H]2C[C@@H](N)C2)nc(N)n1", "% Inhibition": 64, "Z score": -8.85},
      {"compound": "Fc1ccc(N2CCN(c3nn4cnnc4c4ccccc34)CC2)cc1", "% Inhibition": -10, "Z score": 1.31},
      {"compound": "CC1(CO)CCCC1NCC(C)(O)C(F)(F)F", "note": "(stereo not drawn)", "% Inhibition": 33, "Z score": -3.73},
      {"compound": "CCc1cnc(C)nc1N1CCC(N2CC(n3nc(C)cc3C)C2)CC1", "% Inhibition": 6, "Z score": -1.11},
      {"compound": "CCc1noc(CCNC(=O)Nc2cc(C)nn2C2CCCCC2)n1", "% Inhibition": -3, "Z score": 0.5},
      {"compound": "NC1CCOC(C2CCCCN2S(=O)(=O)c2ccc(C(F)(F)F)s2)C1", "note": "(stereo not drawn)", "% Inhibition": 4, "Z score": -0.63},
      {"compound": "Cc1cc(N2CCC[C@H](CNC(=O)CN3CCOCC3)C2)nc2cc(F)ccc12", "% Inhibition": -15, "Z score": 1.9},
      {"compound": "CCCCN(CC)C(=O)Nc1cc(Cl)c(OC)cc1OC", "% Inhibition": 1, "Z score": -0.07},
      {"compound": "CCN(C(=O)c1ccccc1Cc1ccc(C)cc1)C1CCOCC1", "% Inhibition": -13, "Z score": 1.36},
      {"compound": "Cc1nccn1CCNC(=O)c1cc2cccc(Cl)c2n1C", "% Inhibition": -16, "Z score": 1.43},
      {"compound": "CCOC(=O)c1c(-c2ccccc2)n(C)c2cc(-c3cccnc3)c(O)cc12", "% Inhibition": 9, "Z score": -1.7}
    ]}
  ]
}
